Among the test systems are NCI-H23 lung; NCI-H226 lung; NCI-H322M lung; HOP-62 NSCLC; NCI-H460 lung; NCI-H522 lung; A549/ATCC NSCLC; 786-0 renal; COLO 205 colon; DU-145 prostate.
Common to all, as to assay: NCI-60 one-dose screen, 48 h (100 = growth as untreated, 0 = no growth, -100 = all killed)
What all share (conditions): 10 µM

Each structure is given as a SMILES string. Compounds without any hit were thinned out: in the full panel of roughly 83,000, 20% have a hit.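 Interpretation: 100, growth as untreated; towards 0, rising growth inhibition; 0, no net growth; 0 to -100, cell death. Compounds scoring below 10 were considered active.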 Unmarked numbers belong to inactive results. The source made the active and inactive calls.

Take `COc1ccc(-c2nnc(-c3c(-c4ccccc4)nc4ncccn34)o2)cc1OC`: the growth in the test on NCI-H23 lung is 97.2%; in the test on NCI-H226 lung it was 93.2%; in the test with NCI-H322M lung, 94.2%; with HOP-62 NSCLC, 84.6%; in the test with NCI-H460 lung it was 107%; in the test with NCI-H522 lung, 94.2%. For the same compound, the growth in the test with A549/ATCC NSCLC is 96%; with 786-0 renal it was 102%; in the test on COLO 205 colon it was 100%; in the test on DU-145 prostate, 109%.
`CN(CCc1ccccn1)c1ccccc1`: the growth in the test with NCI-H23 lung was 110%; in the test on NCI-H226 lung it was 113%; in the test with NCI-H322M lung, 113%; in the test with HOP-62 NSCLC, 104%; in the test on NCI-H460 lung, 118%; in the test with NCI-H522 lung it was 109%. The growth with A549/ATCC NSCLC was 99.7%; in the test with 786-0 renal it was 98.5%; in the test with COLO 205 colon, 104%; with DU-145 prostate, 121%.
Turning to `CCCCCCCCCCCCCCCCCC(=O)OCCCCCCC`, the growth is 94.8% with NCI-H23 lung; 89.6% in the test on NCI-H226 lung; 109% in the test with NCI-H322M lung; 121% with HOP-62 NSCLC; 109% with NCI-H460 lung; 107% in the test with NCI-H522 lung. Further, the growth in the test on A549/ATCC NSCLC was 95.2%; in the test with 786-0 renal, 114%; in the test on COLO 205 colon it was 110%; in the test on DU-145 prostate, 104%.
On to `O=C(Nc1ccncc1)C(=O)c1cn(S(=O)(=O)c2ccc(F)cc2)c2ccccc12`, for which the growth in the test with NCI-H23 lung was 36.8%; in the test on NCI-H226 lung, 53.7%; in the test on NCI-H322M lung it was 84.9%; in the test on HOP-62 NSCLC, 36.2%; with NCI-H522 lung, 0.626% (active); with A549/ATCC NSCLC it was 82.3%. For the same compound, the growth with 786-0 renal was 43.9%; in the test on COLO 205 colon, 103%; with DU-145 prostate, 32%.
As to `O=C(Cc1csc2nc(-c3ccc(Cl)cc3)cn12)N/N=C/c1ccccc1O`, the growth was 59.5% with NCI-H23 lung; 56.2% in the test on NCI-H226 lung; 51.4% in the test with NCI-H322M lung; 40.3% in the test with HOP-62 NSCLC; 49.2% in the test on NCI-H522 lung; 36.9% in the test with A549/ATCC NSCLC. Moreover, the growth in the test on 786-0 renal was 32.9%; in the test with COLO 205 colon, 16.5%; in the test on DU-145 prostate it was -8.65% (active).
Turning to `CC(C)=CCc1cc(O)cc2c1OC(C=C(C)C)C1=C2C(=O)C2=C(NCCS2(=O)=O)C1=O` (stereo not drawn), the growth in the test with NCI-H23 lung was -48.7% (active); with NCI-H226 lung it was -17.6% (active); in the test with NCI-H322M lung, -17.5% (active); in the test on HOP-62 NSCLC, -12.6% (active); in the test on NCI-H522 lung, -20.6% (active); in the test with A549/ATCC NSCLC, 2.33% (active). Also, the values for the growth in the test on 786-0 renal, in the test on COLO 205 colon and in the test with DU-145 prostate were 22.9%, -61.3% (active) and -95.3% (active), respectively.
As for `O=[N+]([O-])c1cccc(N=Cc2ccc3c(c2)OCO3)c1`, the growth in the test on NCI-H23 lung was 104%; in the test on NCI-H226 lung it was 104%; in the test with NCI-H322M lung, 112%; in the test with HOP-62 NSCLC, 109%; with NCI-H522 lung, 89.8%; in the test on A549/ATCC NSCLC, 101%. Besides, the growth in the test with 786-0 renal is 106%; in the test on COLO 205 colon, 120%; with DU-145 prostate, 119%.
In the case of `COc1ccc(-c2csc(NC(=O)CSc3nc(C)c(-c4ccccc4)n3Nc3ccccc3)n2)cc1`, the growth in the test on NCI-H23 lung was 21.8%; with NCI-H226 lung it was 63.8%; with NCI-H322M lung, 69.8%; in the test with HOP-62 NSCLC it was 71.1%; with NCI-H522 lung, 58.2%; in the test with A549/ATCC NSCLC it was 36.6%. The figures for the growth in the test with 786-0 renal, in the test on COLO 205 colon and in the test with DU-145 prostate were 53.3%, 66.6% and 65.3%, respectively.
On to `COc1cc(C)ccc1C(=O)c1ccc(C)cc1OC`, for which the growth in the test on NCI-H23 lung was 48.6%; in the test on NCI-H226 lung, 62.9%; in the test on NCI-H322M lung, 44.5%; with HOP-62 NSCLC, 27.7%; in the test with NCI-H522 lung, -6.71% (active); in the test with A549/ATCC NSCLC, 26.9%. The growth was 48.7% in the test on 786-0 renal, -24.9% (active) in the test on COLO 205 colon and 0.538% (active) in the test with DU-145 prostate.
Regarding `CCN1CCN(c2nc3ccccc3c3c(=O)c4ccccc4sc23)CC1`, the growth in the test on NCI-H23 lung was 64.2%; in the test with NCI-H226 lung, 49.5%; with NCI-H322M lung, 68.4%; in the test with HOP-62 NSCLC, 39.4%; in the test with NCI-H522 lung it was 35.4%; in the test on A549/ATCC NSCLC it was 31%. Besides, the growth in the test with 786-0 renal was 47%; in the test on COLO 205 colon, 10.7%; with DU-145 prostate, 33%.
Regarding `N#CCCN1C/C(=C/c2ccc(Br)cc2)C(=O)/C(=C/c2ccc(Br)cc2)C1`, the growth is -30.8% (active) in the test with NCI-H23 lung; -77.6% (active) in the test on NCI-H226 lung; -23.2% (active) in the test with NCI-H322M lung; -59.4% (active) in the test with HOP-62 NSCLC; -68.4% (active) with NCI-H522 lung; -37.6% (active) with A549/ATCC NSCLC. Besides, the growth is -67.9% (active) in the test on 786-0 renal, -93.9% (active) with COLO 205 colon and -48.4% (active) in the test with DU-145 prostate.
On to `CCN(CC)CCC(CNc1c(C)cnc2cc(Cl)ccc12)c1ccc(Cl)cc1` (stereo not drawn), for which the growth in the test on NCI-H23 lung is 61.3%; in the test with NCI-H226 lung, 102%; in the test with NCI-H322M lung, 53.8%; in the test on HOP-62 NSCLC it was 66.2%; in the test on NCI-H522 lung, 31.7%; in the test on A549/ATCC NSCLC, 64.7%. In addition, the growth with 786-0 renal is 58.2%; in the test with COLO 205 colon, -45.5% (active); in the test on DU-145 prostate, 79%.
For `CNc1ccc(CSc2ccc(C)cc2)cc1`, the growth was 91.2% with NCI-H23 lung; 32.8% in the test with NCI-H226 lung; 88.9% in the test on NCI-H322M lung; 90.4% with HOP-62 NSCLC; 4.69% (active) in the test with NCI-H522 lung; 42.4% in the test with A549/ATCC NSCLC. In addition, the growth in the test on 786-0 renal is 31.6%; in the test on COLO 205 colon, 86.4%; in the test on DU-145 prostate, 90.8%.
Turning to `O=C(CC(NC(=O)OCc1ccccc1)C(=O)OCc1ccccc1)OCc1ccccc1` (stereo not drawn), the growth is 106% with NCI-H23 lung; 106% in the test with NCI-H226 lung; 99% in the test on NCI-H322M lung; 94% in the test on HOP-62 NSCLC; 89.2% with NCI-H522 lung; 99.3% with A549/ATCC NSCLC. Further, the growth in the test on 786-0 renal was 106%; in the test on COLO 205 colon it was 99.1%; with DU-145 prostate, 111%.
Take `Cc1cc(Cl)nc(N(CCCNc2ccnc3cc(Cl)ccc23)Cc2cccs2)n1`: the growth in the test with NCI-H23 lung is -12.9% (active); in the test on NCI-H226 lung it was 41.1%; with NCI-H322M lung, 29.7%; with HOP-62 NSCLC it was 23.1%; with NCI-H522 lung it was -0.273% (active); in the test on A549/ATCC NSCLC, 18.1%. The growth in the test on 786-0 renal is 17.4%; with COLO 205 colon, -73.3% (active); with DU-145 prostate, 30.7%.

(Values after PubChem BioAssay (NCI).)
